The results in this text go back to PubChem BioAssay AID463173 (ICCB-Longwood Screening Facility, Harvard Medical School, 2010).

Hit rate of the full screen: of about 52,000 compounds, about 4,300 (8.3%) were called active. The sample holds actives, similar compounds and a random draw of the others, so the mix is not that of the screen. Unmarked numbers belong to inactive results. Rule as the data show it: active = survival mostly below about 52% (no sharp cut-off); inactive = mostly above about 56%.

The assay relates to DeltatarO mutant. The assay can be described thus: growth inhibition of S. aureus wild type versus tarO mutant, primary screen, teichoic acid synthesis inhibitors, RN4220, OD600 (AID 463173). The following applies: OD600, 18 h, active compounds read low, screened at 18.75 µg/mL (by protocol).
Consider `Cc1ccc(C)c(NC(=O)c2ccc(CN3CC(=O)N4CCCCC4C3=O)cc2)c1` (centres undefined), for which the survival is 54%.
As to `COc1ccccc1Nc1nc(Nc2cccc(C(F)(F)F)c2)nc(N2CCOCC2)n1`, the survival was 73%.
Turning to `O=C(O)Cn1ccc(=O)[nH]c1=O`, the survival was 96%.
Take `CCc1ccccc1NC(=O)CSc1nnc(-c2nonc2NC(C)=O)n1C`: the survival was 52%.
To `Cc1ccc(Cl)cc1-n1ncc2c(NCCc3ccccc3)ncnc21` belongs 60%; to `O=C(CSc1cn(CCNC(=O)c2ccccc2F)c2ccccc12)Nc1ccccc1F`, 80%.
For `CCCS(=O)(=O)N1CCN(Cc2ccc(OC)c(OCC)c2)CC1`, the survival was 97%.
With `CCCCNC(=O)C1CCN(S(=O)(=O)c2cc(Br)cc3c2N(C(=O)CC)CC3)CC1` the figure was 90%; with `Cc1ccc(-c2nc3ccccc3o2)cc1NC(=O)c1cccc2c(Cl)cccc12`, 47% (active).
On to `Cc1nc2c(-c3ccc(F)cc3)c(C)nn2c(C)c1CCC(=O)NCc1ccc(Cl)cc1`, for which the survival is 96%.
To `Cc1cc2nn(-c3ccccc3)nc2cc1NC(=O)Cc1ccc(Cl)cc1` belongs 89%.
With `CCOC(=O)c1c(-c2ccccc2)oc2cc(Br)c(OCc3ccccc3)cc12` the figure was 36% (active); with `Cn1c(/C(C#N)=C/c2ccc(C(F)(F)F)cc2)nc2ccccc21`, 103%.
With `COc1ccc(CCn2c3c(c(=O)[nH]c2=O)C(NC(=O)c2ccccc2OC)(C(F)(F)F)C(=O)N3)cc1OC` (centres undefined) the figure was 81%; with `CCOc1ccccc1CNS(=O)(=O)c1cnc(N)nc1`, 79%; with `CCC(=O)N1CCc2cc(Br)cc(S(=O)(=O)N3CCC(C(=O)Nc4ccc(OC)cc4)CC3)c21`, 8% (active).
`Cc1cc(-c2ccccc2)n2nc(-c3cccc(Br)c3)cc2n1`: the survival is 14% (active).
With `COc1ccc(CNC(=O)CN(c2ccc(C)cc2)S(=O)(=O)c2c(C)n[nH]c2C)cc1` the figure was 85%.
In the case of `O=C(CCn1ccc2cc(S(=O)(=O)N3CCCC3)ccc21)NCc1cccc(Cl)c1`, the survival is 17% (active).
On to `Fc1cccc(NCc2ccccc2-c2nnc(-c3ccccc3Cl)o2)c1`, for which the survival is 110%.
To `COc1ccc2oc(=O)c(C(=O)N3CCN(c4cc(Cl)ccc4Cl)CC3)cc2c1` belongs 48% (active); to `Cc1noc(-c2ccc(N3CCCCC3C)c([N+](=O)[O-])c2)n1` (centres undefined), 108%; to `COc1ccccc1NC(=O)N(Cc1cc2c(C)ccc(C)c2[nH]c1=O)CC1CCCO1` (centres undefined), 94%.
With `CC(=O)N1c2ccccc2C(=O)C1N1CCN(c2cccc(C(F)(F)F)c2)CC1` (centres undefined) the figure was 91%.
To `COC(=O)c1c(NC(=O)COc2ccc(Cl)cc2C)sc2c1CCCCC2` belongs 68%; to `CCOc1ccc2ncc3c(-c4cccc(OC)c4)nn(-c4ccccc4)c3c2c1`, 100%; to `CC(C)NC(=O)C1CCN(C(=O)N2CC(C)Oc3ccccc32)CC1` (centres undefined), 72%.
Turning to `CCOC(=O)Cc1nnc2c(Nc3cc(C)ccc3C)nc3nonc3n12`, the survival was 101%.
With `Cc1nn(-c2ccccc2)c2c1N(CCCC(=O)NCc1ccc(Cl)cc1)C(=O)CS2`, the survival is 94%.
For `CN(CC(=O)NCc1ccccc1Cl)S(=O)(=O)c1ccc2c(c1)c(=O)n(C)c(=O)n2C`, the survival is 130%.
To `Cc1cccc(-c2nc(CN3CCCC(C(=O)NCCc4ccc(Cl)cc4)C3)c(C)o2)c1` (centres undefined) belongs 34% (active).
As to `O=C(C1CC1)N1CCc2cc(Br)cc(S(=O)(=O)N3CCN(c4cccc(Cl)c4)CC3)c21`, the survival was 62%.
For `Cc1cc(=O)n2nc(N3CCC(C(=O)NCCCOC(C)C)CC3)sc2n1`, the survival is 100%.
To `CCN(CC)CCCNC(=O)c1c(C)oc2ncn(CC(C)C)c(=O)c12` belongs 70%; to `O=C(CSc1nc2ccccc2nc1Cc1ccc(Cl)cc1)Nc1ccc2c(c1)OCO2`, 71%; to `COc1ccc(C2CC(=O)N(Cc3cccc(F)c3)c3ccccc3S2)cc1` (centres undefined), 47% (active).
To `CN(C)C(=O)Cn1nc(-c2ccccc2)c2ccccc2c1=O` belongs 92%; to `Nc1ccc(N2CCOCC2)c(N)c1`, 74%; to `COC(=O)c1cc(-c2cc(OC)c(OC)c(OC)c2)no1`, 99%.
In the case of `COc1ccc(CNC(=O)C(=O)NCC(c2ccc3c(c2)OCO3)N2CCOCC2)cc1` (centres undefined), the survival is 99%.
With `COc1ccc(-c2nc3cc(NC(=O)c4cc5ccccc5o4)ccc3o2)cc1` the figure was 62%.
To `COc1ccc(C)cc1NS(=O)(=O)c1cc2c3c(c1)CC(=O)N3CCC2` belongs 105%; to `COc1ccccc1OCCn1c(C(C)Oc2ccccc2)nc2ccccc21` (centres undefined), 66%.
With `Cc1cccc(-c2nc(S(=O)(=O)c3ccc(Cl)cc3)c(N3CCCCCC3)o2)c1` the figure was 46% (active).
Turning to `O=C(NCc1ccco1)Nc1ccccc1`, the survival was 94%.
Consider `Cc1c(CCC(=O)NCCc2ccccc2F)c(=O)oc2cc(O)ccc12`, for which the survival is 61%.
To `CCOC(=O)c1cnc2ccc(C(=O)OC)cc2c1Nc1ccc(N2CCOCC2)cc1` belongs 144%.
With `Cc1cc(C)c2c(=O)c3c(oc2c1)C(=O)N(Cc1ccco1)C3c1ccccc1F` (centres undefined) the figure was 106%; with `COc1ccc(Oc2ncnc3c2oc2ccccc23)cc1`, 55%; with `CC1=C(c2ccc(Cl)cc2)S(=O)(=O)N=C1N1CCN(c2cccc(C)c2)C(C)C1` (centres undefined), 89%.
With `COc1ccc(CCNC(=O)C2CCN(c3nc4ccccc4nc3C(F)(F)F)CC2)cc1OC` the figure was 92%; with `O=C(CCCCn1c(=O)c2ccccc2n(Cc2ccc(Cl)cc2)c1=O)NCc1ccccc1Cl`, 97%.
As for `COc1cc(NC(=O)N2CCC3(CC2)Nc2cc(F)ccc2-n2cccc23)cc(OC)c1OC`, the survival was 105%.
Turning to `CCOc1ccccc1NC(=O)CSc1nc2ccccc2nc1N1CCOCC1`, the survival is 4% (active).
